Test results published in PubChem BioAssay AID1044 (The Scripps Research Institute Molecular Screening Center, 2008).
About 240 (1.5%) of roughly 16,000 compounds were called active. Cut-off read from the data, not from the text of the source: active = activation above about 80%; inactive = the rest. The sample as a whole holds a higher share of actives than the screen did.

Biological target: Sphingosine 1-phosphate receptor 1 (Homo sapiens) (UniProt P21453)
Experiment: S1P1 (human) receptor agonism (AID 1044)
Conditions: S1P1 agonist cell-based reporter assay; at 4.5 µM; stronger effect = higher value

Chain of Sphingosine 1-phosphate receptor 1 (Homo sapiens) (P21453 whole entry, looked up): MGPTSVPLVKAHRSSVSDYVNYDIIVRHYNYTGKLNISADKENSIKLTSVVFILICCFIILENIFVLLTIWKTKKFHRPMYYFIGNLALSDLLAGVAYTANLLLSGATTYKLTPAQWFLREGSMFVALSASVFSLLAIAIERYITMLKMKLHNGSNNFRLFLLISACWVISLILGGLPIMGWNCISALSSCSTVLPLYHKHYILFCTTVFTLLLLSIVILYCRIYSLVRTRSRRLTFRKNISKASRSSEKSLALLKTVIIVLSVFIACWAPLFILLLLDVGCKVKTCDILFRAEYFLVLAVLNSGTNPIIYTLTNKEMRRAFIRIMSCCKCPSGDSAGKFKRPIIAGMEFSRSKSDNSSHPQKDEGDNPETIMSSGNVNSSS

activation, active:
COC(=O)CCN1CCc2cc(N=Nc3ccc(C(F)(F)F)cc3)ccc21 99.2%
COc1cccc(NC(=S)NNC(=S)NC2CC3CCC2C3)c1 (stereo not drawn) 97.7%

activation, inactive:
CCOC(=O)c1c(N/N=C\c2ccccc2O)n[nH]c1C -16.7%
Cc1onc(-c2ccccc2)c1CNS(=O)(=O)c1ccc2c(c1)OCCN2C -10.4%
COc1cccc2cc(C(=O)O)oc12 -0.93%
CSc1nc(N)n(-c2ccccc2)n1 5.77%
O=S(=O)(O)c1ncccn1 3.74%
NS(=O)(=O)c1ccc(Oc2c(Cl)cccc2[N+](=O)[O-])cc1 -8.03%
CSC(=Nc1ccccc1C(F)(F)F)N1CCCC1 62.5%
COC(=O)C1=C(c2ccccc2)C(c2ccccc2)=C(C(=O)OC)C1=O 6.63%
COc1ccc2c(c1)CCCC2=Nc1ccccc1C(F)(F)F 76.9%
O=C(c1ccc(F)cc1)C1CCN(Cc2cn[nH]c2-c2ccccc2)CC1 -8.25%
CCOC(=O)N/N=C(\C)c1cccc(NC(C)=O)c1 3.43%
Cc1nc(C)c(-c2ccnc(-c3ccc(Cl)cc3)n2)s1 -14.5%
COc1ccc(C2CC(c3cccs3)=Nc3ccccc3S2)c(Cl)c1OC (stereo not drawn) 1.73%
NNC(=O)CSc1nnc(-c2ccccc2)n1-c1ccccc1 2.03%
CCO/N=C\c1nn(S(C)(=O)=O)cc1Br -3.43%
Fc1ccc(Oc2nc(Oc3ccc(F)cc3)nc(N3CCSCC3)n2)cc1 -33.1%
CCOC(=O)NN(C(=O)OCC)c1c(C)c(C)c(C)c(C)c1C 6.8%
CO/N=C1\C(=O)N(C)c2ccccc21 -2.23%
COC(=O)c1ccccc1NC(=S)NNC(=O)c1ccc([N+](=O)[O-])cc1 -4.53%
N#Cc1ccc(N2CCSCC2)cc1[N+](=O)[O-] -27.1%
OC(COc1ccc(F)cc1)(c1ccccc1)c1ccccc1 -25.6%
CCOc1ccc(NC(=S)N2CCC(c3ccccc3OC)CC2)cc1 -5.17%
OC1(C#Cc2ccccc2)CCN(Cc2ccccc2)CC1 -10.7%
O=C1CSC(=S)N1c1ccc(N2CCCCCC2)c(N2C(=O)CSC2=S)c1 0.84%
Cc1oc(-c2ccc(Cl)cc2)cc1C(=O)N1CCOCC1 6.2%
Cc1nnsc1-c1nnc(SCC(=O)c2ccc3c(c2)OCO3)n1C1CC1 0.92%
